Most compounds without a hit are left out; they make up all but 1.1% or so of the library.
MIN6 prolif: induces beta-cell replication in MIN6 cells. MIN6 cells proliferation, ATPlite luminescence, 48 h; cells starved in 0.2% serum; 100% = growth in 10% serum. proliferation, % at 10 µM. 330,000 tested, 0.29% active. AID 2380;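 active means compounds whose signal lies at least 3.5 SD above the mean of all wells on their plate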;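 further: 0% = DMSO-treated cells in low-serum medium and 100% = 10% serum control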
APOBEC3A inh: human APOBEC3A DNA deaminase inhibition; P31941; recombinant A3A, FAM/TAMRA ssDNA deamination fluorescence; inhibition, % at 20 µM; 330,000 tested, 0.41% active;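 active means at least 40% inhibition at 20 µM here, with at most 30% in a related deaminase screen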;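 further: plate controls were A3A with DMSO for no effect and wells lacking A3A enzyme for full effect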
Target sequence (P31941 whole entry, looked up): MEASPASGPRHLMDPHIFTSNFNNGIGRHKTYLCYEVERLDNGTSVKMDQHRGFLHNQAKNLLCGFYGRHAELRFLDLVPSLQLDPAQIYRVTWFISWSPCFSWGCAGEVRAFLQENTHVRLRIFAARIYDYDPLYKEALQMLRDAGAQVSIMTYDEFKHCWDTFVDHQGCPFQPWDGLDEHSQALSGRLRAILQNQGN
A1 inh: inhibitors of the anti-apoptotic protein A1, read as caspase activation. MEF A1-2A-BIM cells, Caspase-Glo 3/7 luminescence, 3 h; percent of clofoctol response, vehicle zero. caspase activation, % (test concentration not listed). 330,000 tested, 0.066% active;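 active means over half of replicate activation scores above 10%, or exactly half above 10 with the replicate mean above 10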
APOBEC3G inh: inhibitors of human APOBEC3G DNA deaminase | 330,000 tested, 0.28% active | inhibition, % at 20 µM | Q9HC16 | recombinant A3G, ssDNA deamination FAM/TAMRA fluorescence;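 active means inhibition of at least 40% at 20 µM, with no more than 30% in the related APOBEC3A deaminase screen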;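 further: plate controls were DMSO wells with A3G for no effect and wells lacking A3G enzyme for full effect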
APOBEC3G confirm: confirmation of human APOBEC3G DNA deaminase inhibitors; shares compounds with APOBEC3G inh; recombinant A3G ssDNA deaminase, UDG/FAM-TAMRA fluorescence; inhibition, % at 20 µM; 890 tested, 72% active;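 active means inhibition reaching a set limit in any replicate at 20 µM, the limit being 80% of the first screen's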
UDG A3G counter: counter-screen for APOBEC3G inhibitors: E. coli UDG; shares compounds with APOBEC3G inh; UDG counterscreen, FAM/TAMRA oligo fluorescence; 710 tested, under 10 active; inhibition, % at 20 µM;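 active means compounds giving 40% or more inhibition at 20 µM in any one of the three replicates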;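 further: plate controls were DMSO wells with UDG and oligo for no effect and DMSO wells lacking both for full effect; inhibitors lower the FAM signal released by uracil excision and alkaline cleavage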
Target sequence (P12295 whole entry, looked up): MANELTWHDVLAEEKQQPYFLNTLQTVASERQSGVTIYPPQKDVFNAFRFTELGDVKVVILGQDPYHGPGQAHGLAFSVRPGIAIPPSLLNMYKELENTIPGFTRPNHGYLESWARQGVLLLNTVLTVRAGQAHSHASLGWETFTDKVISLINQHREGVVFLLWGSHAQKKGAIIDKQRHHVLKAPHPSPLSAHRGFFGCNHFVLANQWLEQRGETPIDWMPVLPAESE
* hit, by the source's call.

Screening COc1cc(/C=N/n2c(-c3n[nH]c4c3CCC4)n[nH]c2=S)cc(OC)c1O returned MIN6 prolif 0.2, APOBEC3A inh -1.5, A1 inh 0.3, APOBEC3G inh 54.2*, APOBEC3G confirm 68.4* and UDG A3G counter -2.0.
Screening COc1cccc(C(C(=O)NC(C)(C)C)N(Cc2ccc(F)cc2)C(=O)CCC(=O)Nc2cc(C)on2)c1OC (stereo not drawn) returned MIN6 prolif -1.9, APOBEC3A inh 1.0, A1 inh 0.0 and APOBEC3G inh 4.5.
Screening O=C(Nc1cccc(S(=O)(=O)Nc2ccccc2F)c1)c1ccc2ccccc2n1 returned MIN6 prolif -5.5, APOBEC3A inh 2.2, A1 inh 0.7, APOBEC3G inh 55.6*, APOBEC3G confirm 60.6* and UDG A3G counter -3.3.
Cc1cc(-c2n[nH]c(=S)n2/N=C/c2ccccc2[N+](=O)[O-])n[nH]1 was read as MIN6 prolif 0.0, APOBEC3A inh -5.5, A1 inh 0.2, APOBEC3G inh 60.8*, APOBEC3G confirm 82.5* and UDG A3G counter -2.2.
For Clc1ccc(N/N=C/c2cccnc2)cc1 the results were MIN6 prolif 0.0, APOBEC3A inh -0.6, A1 inh -0.1, APOBEC3G inh 40.0*, APOBEC3G confirm -0.5 and UDG A3G counter 1.4.
Screening CC(C)n1cc(CN2CCC(n3nccc3NC(=O)Cc3ccccc3)CC2)cn1 returned MIN6 prolif 0.2, APOBEC3A inh 3.7, A1 inh -1.0, APOBEC3G inh 71.1* and APOBEC3G confirm 4.2.
C=C(C)C(=O)Nc1cccc(C2=NOC3(C2)C[C@H](C(N)=O)N(C(=O)c2ccccc2C(=O)c2ccccc2)C3)c1 (stereo partly drawn) was read as MIN6 prolif 0.1, APOBEC3A inh 18.7, A1 inh -0.4, APOBEC3G inh 82.9*, APOBEC3G confirm 87.7* and UDG A3G counter 0.4.
`O=C(O)CCCCCN1C(=O)/C(=C\c2cn(-c3ccccc3)nc2-c2cccs2)SC1=S` gave MIN6 prolif -5.5, APOBEC3A inh -2.3, A1 inh -0.4 and APOBEC3G inh -2.9.
`CCOC(=O)c1c(N)sn(-c2ccccc2C)c1=S` gave MIN6 prolif -6.1, APOBEC3A inh -20.8, A1 inh 0.3, APOBEC3G inh 57.0*, APOBEC3G confirm 53.8* and UDG A3G counter -0.3.
Screening O=C(CCCSc1ccc(Cl)cc1)Nc1cc(S(=O)(=O)N2CCOCC2)ccc1O returned MIN6 prolif -7.8, APOBEC3A inh -3.1, A1 inh -1.4, APOBEC3G inh 50.8*, APOBEC3G confirm 73.0* and UDG A3G counter 1.2.
Screening CC(C)[C@H](N)c1cn([C@@H](CC(N)=O)C(=O)N2CCNCC2)nn1 returned MIN6 prolif -2.1, APOBEC3A inh 1.0, A1 inh 1.0 and APOBEC3G inh -7.8.
For CC(C)Cn1c(-c2ccncc2)n[nH]c1=S the results were MIN6 prolif 0.6, APOBEC3A inh 0.0, A1 inh -0.8 and APOBEC3G inh 10.9.
CCOC(=O)c1ccc(S(=O)(=O)Nc2cc(S(=O)(=O)N3CCOCC3)ccc2O)cc1 was read as MIN6 prolif -6.0, APOBEC3A inh 0.6, A1 inh -1.1, APOBEC3G inh 52.1*, APOBEC3G confirm 26.8* and UDG A3G counter -4.0.
Screening COC(=O)c1cc(S(=O)(=O)NCc2cccc(Br)c2)c[nH]1 returned MIN6 prolif -1.6, APOBEC3A inh -3.4, A1 inh -0.2 and APOBEC3G inh -5.6.
N/C(=N\S(=O)(=O)c1ccccc1)c1ccc([N+](=O)[O-])cc1 was read as MIN6 prolif 1.4, APOBEC3A inh -1.1, A1 inh 0.8 and APOBEC3G inh -4.9.
Screening CCCN1Cc2cccc(C(=O)NCc3ccccc3OC)c2C1=O returned MIN6 prolif -0.6, APOBEC3A inh 2.5, A1 inh 0.6 and APOBEC3G inh -1.5.
For COc1ccccc1CN(C)C(=O)C(NC(=O)Cc1cccc2ccccc12)C(C)C (stereo not drawn) the results were MIN6 prolif -4.6, APOBEC3A inh 18.6, A1 inh 0.2 and APOBEC3G inh -8.0.
CC(C)Cn1c(-c2ccc(F)cc2)n[nH]c1=S was read as MIN6 prolif 2.1, APOBEC3A inh -6.9, A1 inh 0.4, APOBEC3G inh 40.8*, APOBEC3G confirm 81.7* and UDG A3G counter -6.4.
For COc1ccc(C2(O)C(=O)Nc3ccc(C)cc32)cc1OC (stereo not drawn) the results were MIN6 prolif -1.0, APOBEC3A inh -3.8, A1 inh 0.2 and APOBEC3G inh -10.4.
`CCn1c(CSc2nc3ccccc3[nH]2)n[nH]c1=S` gave MIN6 prolif 3.0, APOBEC3A inh 1.5, A1 inh -0.1, APOBEC3G inh 46.4*, APOBEC3G confirm 54.5* and UDG A3G counter -2.2.
For COc1ccc(NC(=O)CN(C)C(=O)c2cccc(S(=O)(=O)Nc3ccc(OC)cc3)c2)cc1 the results were MIN6 prolif 3.0, APOBEC3A inh -2.2, A1 inh -0.1, APOBEC3G inh 49.2*, APOBEC3G confirm -12.9 and UDG A3G counter -0.6.
CC(C)(CS(=O)(=O)[O-])NC(=O)CC[N+](C)(C)CCO was read as MIN6 prolif -1.8, APOBEC3A inh 9.2, A1 inh 0.7, APOBEC3G inh 88.3* and APOBEC3G confirm 94.0*.
Screening CCN(CC)CCN(Cc1cc2cc3c(cc2[nH]c1=O)OCO3)C(=S)NCCOC returned MIN6 prolif -0.4, APOBEC3A inh -10.6, A1 inh 1.4 and APOBEC3G inh -5.6.
S=c1[nH]nc(-c2ccco2)n1/N=C/c1ccccc1Cl was read as MIN6 prolif -1.8, APOBEC3A inh -5.0, A1 inh 0.1, APOBEC3G inh 44.7*, APOBEC3G confirm 37.3* and UDG A3G counter 3.2.
`Cc1cc(C)nc(SSc2nc(C)cc(C)n2)n1` gave MIN6 prolif -5.0, APOBEC3A inh -4.3, A1 inh 0.6, APOBEC3G inh 57.3*, APOBEC3G confirm 83.0* and UDG A3G counter -2.2.
For Cc1cc([N+](=O)[O-])ccc1N the results were MIN6 prolif 2.1, APOBEC3A inh -1.0, A1 inh -0.5 and APOBEC3G inh -3.6.
For CCOC(=O)c1c(-c2ccccc2)c2cc(OC)ccc2n1CCCN(C)C the results were MIN6 prolif -4.3, APOBEC3A inh -5.6, A1 inh 0.1 and APOBEC3G inh -4.4.
`CC(C(Sc1ccccc1N)c1ccccc1)[N+](=O)[O-]` (stereo not drawn) gave MIN6 prolif -4.1, APOBEC3A inh 0.8, A1 inh 0.6, APOBEC3G inh 64.9*, APOBEC3G confirm 26.2* and UDG A3G counter -1.7.
For COc1ccc(NC(=O)C2=C(C)NC(=O)NC2c2cccc(OC)c2OC)c(OC)c1 (stereo not drawn) the results were MIN6 prolif -3.8, APOBEC3A inh -3.9, A1 inh -0.5 and APOBEC3G inh -9.2.
`COc1ccc(CCC(=O)NCCS(=O)(=O)N2CCN(c3ccccc3OC)CC2)cc1` gave MIN6 prolif 0.5, APOBEC3A inh 2.5, A1 inh -0.2 and APOBEC3G inh 2.2.
Screening O=C(CN1CCN(CC(=O)Nc2cccc(F)c2)CC1)NCC1(N2CCOCC2)CCCCC1 returned MIN6 prolif -0.3, APOBEC3A inh -0.8 and APOBEC3G inh -0.8.

Assay outcomes as filed in PubChem BioAssay.
